Spn MK inh = S. pneumoniae mevalonate kinase inhibition; purified MK, PK/LDH-coupled NADH absorbance 340 nm; 65,000 tested, 0.48% active; inhibition, % at 10 µM;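 active means ranked among the strongest by inhibition in the single 10 µM screen, a fixed top-ranked set picked for dose follow-up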
NADH coupling = inhibitors of enzymes used to reach an NAD/NADH endpoint. coupled PK/LDH NADH assays, four targets. IC50, µM (series often up to 10 µM). 65,000 tested, 0.02% active;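 active means single-dose screening hits from any of four coupled enzyme assays that gave an IC50 when retested across doses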;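 further: the DPM-DC format reads NADH fluorescence rather than 340 nm absorbance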
Abs 340nm = compounds absorbing at 340 nm; fold change at 10 µM; AID 708; 65,000 tested, under 10 active; compound absorbance at 340 nm, fold over control;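 active means at 10 µM dose, initial 340 nm absorbance at least 2 fold that of control wells; inactive means change under 2 fold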;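 further: initial absorbance extrapolated from kinetic A340 decline of NADH oxidation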
Fluor 339 460 = intrinsic fluorescence of library compounds, ex339/em460 – biochemical, MLSMR library, data from DPM-DC assay, artefact control, profiling panel | compound autofluorescence, ex339/em460 nm, NADH buffer; active compounds read high; 1 = no-compound wells, NADH background | fluorescence fold increase at 10 µM | 65,000 tested, 5.5% active | AID 709;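 active means at 10 µM, mean starting fluorescence two-fold or more over control wells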;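 further: signal is the first read of a kinetic run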
PMK inhibit = S. pneumoniae PMK inhibition. purified PMK, PK/LDH-coupled NADH absorbance 340 nm. inhibition, % at 10 µM. 65,000 tested, 0.49% active;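 active means top-ranked compounds by inhibition in the single 10 µM screen, taking a fixed number of the strongest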
Spn DPM-DC inh = S. pneumoniae DPM-DC inhibition | purified DPM-DC, PK/LDH coupled NADH fluorescence | 65,000 tested, 0.49% active | AID 556 | calls only at 10 µM;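 active means the 320 compounds with the highest percent inhibition in the single-dose primary screen, excluding strongly autofluorescent ones, cut at about 32% in these data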;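 further: kinetic rate of NADH fluorescence loss reporting ADP formed by the decarboxylase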
Large screens that a line does not name were inactive. Rows were chosen to be rich in hits. Some 6.8% of all compounds tested hit in one or more screens of this group.

Cc1cc(C)nc(N2CCC(C(=O)Nc3ccc(Oc4ccccc4)cc3)CC2)n1	none
Cn1nc(-c2ccc(Cl)cc2)c2cc(C(=O)NCCN3CCOCC3)sc21	Fluor 339 460 2.1 (not shown: Spn DPM-DC inh)
Cc1cccc(C)c1NC(=O)N1CCC(c2nc3ccccc3o2)CC1	none
CCOc1ccc2nc(NCCNC(=O)C(C)C)c(C)cc2c1	Fluor 339 460 4.7 (not shown: Spn DPM-DC inh)
COc1ccc2[nH]c(=O)c(CN(C(=O)c3ccncc3)C(C)C)cc2c1	none
C=CCn1c(NC(=O)c2ccc(Br)o2)c(C(=O)OCC)sc1=S	none
CCOC(=O)Nc1ccc2c(c1)Sc1ccccc1N2C(=O)CCN1CCOCC1	none
O=c1[nH]c(CSc2nnc(-c3ccncc3)n2Cc2ccco2)nc2ccccc12	none
O=C1C(=O)N(CCCn2ccnc2)C(c2cccnc2)/C1=C(/O)c1ccccc1 (stereo not given)	none
CN(C)S(=O)(=O)N1CCN(c2ccc(Cl)cc2)CC1	none
COc1ccc(OC)c(CN2CCN(c3ccccc3OC)CC2)c1	Spn MK inh 51.0
Cc1noc(C)c1COC(=O)CCCc1nc2ccccc2s1	none
COc1ccc(CCn2c(=N)c(C(=O)NCc3ccco3)cc3c(=O)n4ccccc4nc32)cc1OC	none
N#CC1=C(N)N(c2ccccc2)C(c2ccccc2)C1(C#N)C#N (stereo not given)	none
CC(=O)Nc1ccccc1C(=O)N1CC(C)OC(C)C1 (stereo not given)	none
COCCCNC(=O)CCC(=O)Nc1ccc2nc(N3CCOCC3)cc(C)c2c1	Fluor 339 460 4.7 (not shown: Spn DPM-DC inh)
CNc1nnc(-c2cc3ccccc3oc2=O)s1	Fluor 339 460 2.3
CS(=O)(=O)N(CC(=O)N1CCc2ccccc2C1)c1ccc2c(c1)OCO2	none
Cn1c(SCC(=O)NCc2ccco2)nc2ccccc2c1=O	PMK inhibit 25.0
O=C1c2ccccc2NC(c2ccncc2)N1c1ccccn1 (stereo not given)	Fluor 339 460 2.1 (not shown: Spn DPM-DC inh)
CC1CCCN(S(=O)(=O)c2cccc(-c3cn4cccnc4n3)c2)C1 (stereo not given)	Fluor 339 460 3.6 (not shown: Spn DPM-DC inh)
CC(C)c1nc2oc3c(NCC4CCCO4)ncnc3c2c2c1CCC2 (stereo not given)	Fluor 339 460 2.4
CCCCNC(=O)c1ccc(NC(=O)C2CCCO2)cc1 (stereo not given)	none
c1ccc(N2CCN(c3ccccc3)C2c2cccs2)cc1	none
O=C(CN(c1ccccc1)S(=O)(=O)c1ccc(F)cc1)N1CCCCCC1	none
CCOC(=O)N1CCN(S(=O)(=O)c2ccc(C(=O)Nc3nc4ccc(F)cc4s3)cc2)CC1	Fluor 339 460 4.6 (not shown: Spn DPM-DC inh)
COc1ccc2nc3oc(C(=O)NCc4cccs4)cc3cc2c1	Fluor 339 460 3.9, Spn DPM-DC inh active
O=C(Cn1nc(Cl)nc1Cl)c1cc2ccccc2oc1=O	Fluor 339 460 2.2
CON(C)c1nc(OCCNC(=O)OCc2ccc(Cl)cc2Cl)nc(N(C)C)n1	PMK inhibit 25
CCCN1C2CCCC1CC(NC(=O)c1cc(OC)c(OC)c(OC)c1)C2 (stereo not given)	none
Cc1ccc2oc(=O)c3cc(C(=O)N4CCN(c5ncccn5)CC4)sc3c2c1	Fluor 339 460 2.07 (not shown: Spn DPM-DC inh)
CCOc1cccc(NC(=O)C2CC(=O)NC(=Nc3ccccc3)S2)c1 (stereo not given)	none
COc1ccc2[nH]c(=O)c(CN(C)C(=O)c3ccncc3)cc2c1	Fluor 339 460 2
Cc1ccc2c(c1)c1cccc3c1n2CCN3CCC(N)=O	Fluor 339 460 2.24 (not shown: Spn DPM-DC inh)
COc1ccc(Cl)cc1CN1CCN(c2nc(C)cc(C)c2C#N)CC1	none
O=C(c1cc2nc(-c3ccco3)cc(C(F)(F)F)n2n1)N1CCc2ccccc2C1	Fluor 339 460 2.2, PMK inhibit 30 (not shown: Spn DPM-DC inh)
CS(=O)(=O)N(CCc1ccccc1)CC(=O)NCC1CCCO1 (stereo not given)	none

High-throughput results deposited in PubChem BioAssay by SRMLSC.
